The nature of test [1]: ATG_TAL_CIS: Attagene CIS-FACTORIAL HepG2 Assay for human TAL Basal Promoter (AID 2282966; active means hit-call score of the fitted dose curve at least 0.9, where 1 is the maximum; inactive means score below 0.9;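 further: background control endpoint measuring basal TAL promoter reporter mRNA not a specific factor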). The following applies: HepG2 Attagene cis-factorial TAL promoter reporter; actives raise or lower the signal. In outline:
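HepG2, transient MRTU transfection, 24 h compound exposure; RNA → oligo(dT) RT → PCR → 6-FAM primer extension → HpaI digest → CE fluorescence. Bidirectional curve fit vs DMSO. Background-control readout.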

The nature of test [2]: ATG_TGFb_CIS: Attagene CIS-FACTORIAL HepG2 Assay for human Transforming Growth Factor (TGF) (AID 2282967; active means hit-call score of the fitted dose curve at least 0.9, where 1 is the maximum; inactive means score below 0.9). The settings on record: HepG2 Attagene CIS TGFb reporter, mRNA transcription; actives raise or lower the signal. Summed up:
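HepG2 cells transiently transfected with cis-promoter-driven multiple reporter units measure endogenous TF activity; reporter mRNA quantified at 24 h by RT-PCR, FAM labeling, HpaI digestion and capillary electrophoresis. Bidirectional fit vs DMSO.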

Test [3] addresses Estrogen receptor (Homo sapiens) (UniProt P03372). Nature of the test: ATG_ERa_TRANS: Attagene TRANS-FACTORIAL HepG2 Assay for human Estrogen Receptor alpha (ERa) (AID 2282970). The following applies: HepG2 Attagene TRANS ERa GAL4 reporter, mRNA. Summed up: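 Reporter mRNA induction after 24 hours, detected by fluorescent RT-PCR and capillary electrophoresis, gives the read-out. Cells are HepG2 transiently transfected with GAL4-UAS reporter transcription units responding to chimeric NR-Gal4. Activity is taken as gain of signal over DMSO baseline.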

Test [4] concerns the target X-box-binding protein 1 (Homo sapiens) (UniProt P17861). Nature of the test: ATG_Xbp1_CIS: Attagene CIS-FACTORIAL HepG2 Assay for human X-box Binding Protein 1 (XBP1) (AID 2282972; active means hit-call score of the fitted dose curve at least 0.9, where 1 is the maximum; inactive means score below 0.9). The following applies: HepG2 XBP1 cis-element reporter, Attagene multiplex; actives raise or lower the signal. Summed up: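 Reporter transcripts were quantified by RT-PCR with fluorescent primer extension and capillary electrophoresis after 24 h chemical exposure. Cells: transiently transfected HepG2 carrying cis-regulated reporter constructs; data fitted bidirectionally relative to DMSO.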

The nature of test [5]: ATG_GAL4_TRANS: Attagene TRANS-FACTORIAL HepG2 Assay for GAL4 (Internal Marker) (AID 2282976). The following applies: HepG2 Attagene TRANS GAL4 internal marker reporter. Summed up: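 RT-PCR/capillary electrophoresis readout of reporter mRNA. HepG2, transient MRTU transfection (GAL4-UAS reporters), 24 h compound exposure. Background-control endpoint, positive direction vs DMSO baseline.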

In test [6] the target is Glucocorticoid receptor (Homo sapiens) (UniProt P04150). Nature of the test: ATG_GR_TRANS: Attagene TRANS-FACTORIAL HepG2 Assay for human Glucocorticoid Receptor (GR) (AID 2282978).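 Further: activators score as hits since higher reporter transcript over DMSO is fitted.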 The following applies: HepG2 Attagene TRANS GR reporter, mRNA transcription. Summed up:
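Transiently transfected HepG2 cells express chimeric NR-GAL4 proteins acting on GAL4-UAS reporter units. Compounds are applied for 24 h. mRNA induction over DMSO is measured by capillary electrophoresis.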

Test [7] has as its target Bile acid receptor (Homo sapiens) (UniProt Q96RI1). Nature of the test: ATG_FXR_TRANS: Attagene TRANS-FACTORIAL HepG2 Assay for Farnesoid X Receptor (FXR) (AID 2282979).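 Further: hits raise reporter mRNA above DMSO so AC50 marks FXR activation.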 The following applies: HepG2 Attagene TRANS FXR-GAL4 reporter transcription. Summed up: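 Read-out: fluorescent reporter transcripts quantified by capillary electrophoresis after RT-PCR of total RNA. Source cells were HepG2 transiently carrying chimeric NR-GAL4 plus GAL4-UAS reporter units, dosed 24 h. Activity fitted upward relative to DMSO baseline.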

For test [8], the target named is Oxysterols receptor LXR-alpha (Homo sapiens) (UniProt Q13133). Nature of the test: ATG_LXRa_TRANS: Attagene TRANS-FACTORIAL HepG2 Assay for human Liver X Receptor alpha (LXRa) (AID 2282980). The following applies: HepG2 Attagene TRANS reporter, LXRa transactivation. Summed up: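 Read-out: reporter transcript levels by RT-PCR plus capillary electrophoresis, fluorescence intensity. Transiently transfected HepG2, exogenous NR-GAL4 chimera, GAL4-UAS reporters; 24 h compound exposure. Activity = increase over DMSO negative control.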

Test [9] addresses Oxysterols receptor LXR-beta (Homo sapiens) (UniProt P55055). Nature of the test: ATG_LXRb_TRANS: Attagene TRANS-FACTORIAL HepG2 Assay for human Liver X Receptor beta (LXRb) (AID 2282981). The following applies: HepG2 Attagene TRANS GAL4-LXRb reporter, mRNA. Summed up:
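After 24 h chemical treatment of transfected HepG2 cells carrying exogenous NR-Gal4 chimeras, reporter mRNA was quantified by fluorescent RT-PCR and capillary electrophoresis; activity taken as increase over DMSO controls.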

Test [10] addresses Hepatocyte nuclear factor 4-alpha (Homo sapiens) (UniProt P41235). Nature of the test: ATG_HNF4a_TRANS: Attagene TRANS-FACTORIAL HepG2 Assay for human Hepatocyte Nuclear Factor 4 alpha (HNF4a) (AID 2282982). The following applies: HepG2 HNF4a transactivation reporter, mRNA readout. In outline: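 Activity of an exogenous HNF4a–Gal4 fusion scored as induced GAL4-UAS reporter transcripts after 24 h chemical exposure of transfected human HepG2 cells. Read-out via RT-PCR with 6-FAM labelling and capillary electrophoresis; rise over DMSO baseline.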

Test [11] in a line: ATG_M_06_TRANS: Attagene TRANS-FACTORIAL HepG2 Assay for M06 Transcription Factor (Internal Marker) (AID 2282983). The following applies: HepG2 Attagene TRANS M06 internal marker reporter. Summed up:
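Read-out: fluorescent reporter cDNA fragments resolved by capillary electrophoresis after RT-PCR and HpaI cut. Source cells were HepG2 carrying transfected multi-reporter GAL4 constructs, dosed 24 h. Increase over DMSO control analysed.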

The nature of test [12]: ATG_M_32_TRANS: Attagene TRANS-FACTORIAL HepG2 Assay for M32 Transcription Factor (Internal Marker) (AID 2282984).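 Further: transcript level of a background control reporter unit measured by RT-PCR and capillary electrophoresis.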 The following applies: HepG2 Attagene TRANS M32 internal marker reporter. Summed up: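 Internal background reporter in transfected HepG2: after 24 h chemical exposure, RNA reverse-transcribed, reporter cDNA amplified, fluorescently labelled and HpaI-cut, then sized by capillary electrophoresis. Gain of signal fitted against DMSO control.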

For test [13], the target named is Transcriptional activator Myb (Homo sapiens) (UniProt P10242). Nature of the test: ATG_Myb_CIS: Attagene CIS-FACTORIAL HepG2 Assay for human Myeloblastosis (Myb) Proto-Oncogene Transcription Factor (AID 2282986; active means hit-call score of the fitted dose curve at least 0.9, where 1 is the maximum; inactive means score below 0.9). The following applies: HepG2 Attagene CIS-FACTORIAL Myb reporter transcription; actives raise or lower the signal. In outline: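 Using HepG2 liver cells bearing transiently transfected cis-promoter reporter constructs, the assay measures induction or loss of reporter mRNA after 24 hours of dosing. Detection used fluorescently labeled RT-PCR products separated by capillary electrophoresis.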

The target in test [14] is Nuclear respiratory factor 1 (Homo sapiens) (UniProt Q16656). Nature of the test: ATG_NRF1_CIS: Attagene CIS-FACTORIAL HepG2 Assay for human Nuclear Respiratory Factor 1 (NRF1) Orphan Gene (AID 2282987; active means hit-call score of the fitted dose curve at least 0.9, where 1 is the maximum; inactive means score below 0.9). The following applies: HepG2 NRF1 cis-element reporter, Attagene multiplex; actives raise or lower the signal. In outline:
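Reporter mRNA induction or loss in HepG2 cells after 24 h dosing; cis-regulated reporter constructs report endogenous transcription-factor activity. Quantified by RT-PCR/capillary electrophoresis fluorescence, DMSO-referenced.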

The target in test [15] is Nuclear receptor subfamily 4 group A member 2 (Homo sapiens) (UniProt P43354). Nature of the test: ATG_NURR1_TRANS: Attagene TRANS-FACTORIAL HepG2 Assay for human Nuclear Receptor Related Protein 1 (NURR1) (AID 2282985). The settings on record: HepG2 Attagene TRANS reporter, mRNA readout. Summed up: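 Reporter transcript induction, measured by RT-PCR with fluorescent labelling, HpaI digestion and capillary electrophoresis, after 24 hr dosing of human HepG2 cells transiently expressing an exogenous NR-Gal4 fusion with GAL4-UAS-driven reporters; DMSO as baseline.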

Test [16] addresses Steroid hormone receptor ERR1 (Homo sapiens) (UniProt P11474). Nature of the test: ATG_ERRa_TRANS: Attagene TRANS-FACTORIAL HepG2 Assay for human Estrogen-Related Receptor alpha (ERRa) (AID 2282971). The following applies: HepG2 Attagene TRANS reporter, ERRa transactivation. Summed up:
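Transfected HepG2, 24 h dosing, ERRa-Gal4 chimera driving GAL4-UAS reporter. Readout: reporter mRNA via RT-PCR plus capillary electrophoresis (fluorescence). Positive direction vs DMSO control.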

Test [17] in a line: ATG_M_19_TRANS: Attagene TRANS-FACTORIAL HepG2 Assay for M19 Transcription Factor (Internal Marker) (AID 2282974). The settings on record: HepG2 Attagene TRANS-FACTORIAL M19 internal marker reporter. Summed up:
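Multiplexed TRANS format: HepG2 liver cells bearing transient GAL4-UAS reporter units, chemical treatment 24 h, reporter transcripts quantified by RT-PCR plus capillary electrophoresis. DMSO defines baseline.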

Test [18] deals with Estrogen-related receptor gamma (Homo sapiens) (UniProt P62508). Nature of the test: ATG_ERRg_TRANS: Attagene TRANS-FACTORIAL HepG2 Assay for human Estrogen-Related Receptor gamma (ERRg) (AID 2282977).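 Further: hits increase reporter signal over DMSO so potencies reflect activators.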 The settings on record: HepG2 Attagene TRANS reporter, ERRg transactivation. In outline:
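Induction of reporter transcripts through a chimeric NR-Gal4 protein is quantified in transfected human HepG2 liver cells after 24 h chemical exposure, using RT-PCR with capillary electrophoresis detection and DMSO as baseline.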

Results filed as inconclusive are left out. Activity calls are given as the source filed them. How the source made its calls, unless noted: active means hit-call score of the fitted dose curve at least 0.9, where 1 is the maximum; inconclusive means response in the unintended direction; inactive means score below 0.9.

Sequence of Transcriptional activator Myb (Homo sapiens) (P10242 whole entry, looked up): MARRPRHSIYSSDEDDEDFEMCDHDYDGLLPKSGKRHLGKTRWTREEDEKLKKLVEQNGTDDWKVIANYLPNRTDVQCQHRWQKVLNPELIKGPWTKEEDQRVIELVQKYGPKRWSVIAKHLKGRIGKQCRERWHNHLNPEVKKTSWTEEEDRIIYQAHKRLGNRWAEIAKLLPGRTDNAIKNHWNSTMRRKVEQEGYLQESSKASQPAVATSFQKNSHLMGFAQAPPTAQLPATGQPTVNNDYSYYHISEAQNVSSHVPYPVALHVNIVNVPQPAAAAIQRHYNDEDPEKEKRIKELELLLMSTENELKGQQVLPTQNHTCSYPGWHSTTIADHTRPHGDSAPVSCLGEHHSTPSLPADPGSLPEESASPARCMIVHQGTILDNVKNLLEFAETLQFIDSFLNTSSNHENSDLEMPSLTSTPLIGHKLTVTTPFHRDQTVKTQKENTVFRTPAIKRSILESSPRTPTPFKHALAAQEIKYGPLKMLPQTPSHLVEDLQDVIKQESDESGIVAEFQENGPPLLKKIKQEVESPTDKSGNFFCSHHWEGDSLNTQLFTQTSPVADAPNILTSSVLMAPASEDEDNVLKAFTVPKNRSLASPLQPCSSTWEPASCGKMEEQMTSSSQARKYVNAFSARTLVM
Sequence of Steroid hormone receptor ERR1 (Homo sapiens) (P11474 whole entry, looked up, the tested form may be a part): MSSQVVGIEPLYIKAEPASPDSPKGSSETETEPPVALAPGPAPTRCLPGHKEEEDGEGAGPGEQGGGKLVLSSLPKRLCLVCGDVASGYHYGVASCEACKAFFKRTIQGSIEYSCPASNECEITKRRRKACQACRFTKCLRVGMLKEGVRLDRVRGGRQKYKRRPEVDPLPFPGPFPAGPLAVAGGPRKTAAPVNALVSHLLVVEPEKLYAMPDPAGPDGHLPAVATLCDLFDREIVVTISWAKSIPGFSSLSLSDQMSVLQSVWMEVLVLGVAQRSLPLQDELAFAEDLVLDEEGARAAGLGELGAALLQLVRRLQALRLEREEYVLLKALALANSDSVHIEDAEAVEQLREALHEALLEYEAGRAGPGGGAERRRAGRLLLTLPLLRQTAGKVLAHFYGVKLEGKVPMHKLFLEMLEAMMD
Sequence of Oxysterols receptor LXR-beta (Homo sapiens) (P55055 whole entry, looked up, the tested form may be a part): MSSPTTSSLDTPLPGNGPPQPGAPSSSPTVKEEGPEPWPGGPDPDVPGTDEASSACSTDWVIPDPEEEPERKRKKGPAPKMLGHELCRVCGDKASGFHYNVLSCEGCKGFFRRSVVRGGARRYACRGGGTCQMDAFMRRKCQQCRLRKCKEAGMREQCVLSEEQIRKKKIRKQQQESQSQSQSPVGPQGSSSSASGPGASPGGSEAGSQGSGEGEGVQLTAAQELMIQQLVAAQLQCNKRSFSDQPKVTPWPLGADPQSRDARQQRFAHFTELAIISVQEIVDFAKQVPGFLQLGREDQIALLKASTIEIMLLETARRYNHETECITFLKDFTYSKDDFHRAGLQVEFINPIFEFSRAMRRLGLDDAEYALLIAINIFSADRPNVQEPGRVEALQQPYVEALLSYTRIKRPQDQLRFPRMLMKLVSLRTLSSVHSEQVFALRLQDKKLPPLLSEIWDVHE
Sequence of X-box-binding protein 1 (Homo sapiens) (P17861 whole entry, looked up): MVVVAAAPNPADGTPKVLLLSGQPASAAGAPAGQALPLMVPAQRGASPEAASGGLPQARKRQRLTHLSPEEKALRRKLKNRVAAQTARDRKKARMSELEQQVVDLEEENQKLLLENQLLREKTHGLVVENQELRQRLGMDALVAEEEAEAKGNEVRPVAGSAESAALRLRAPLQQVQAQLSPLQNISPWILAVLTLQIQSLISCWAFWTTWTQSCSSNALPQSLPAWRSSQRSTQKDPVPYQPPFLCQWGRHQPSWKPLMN
Sequence of Estrogen receptor (Homo sapiens) (P03372 whole entry, looked up, the tested form may be a part): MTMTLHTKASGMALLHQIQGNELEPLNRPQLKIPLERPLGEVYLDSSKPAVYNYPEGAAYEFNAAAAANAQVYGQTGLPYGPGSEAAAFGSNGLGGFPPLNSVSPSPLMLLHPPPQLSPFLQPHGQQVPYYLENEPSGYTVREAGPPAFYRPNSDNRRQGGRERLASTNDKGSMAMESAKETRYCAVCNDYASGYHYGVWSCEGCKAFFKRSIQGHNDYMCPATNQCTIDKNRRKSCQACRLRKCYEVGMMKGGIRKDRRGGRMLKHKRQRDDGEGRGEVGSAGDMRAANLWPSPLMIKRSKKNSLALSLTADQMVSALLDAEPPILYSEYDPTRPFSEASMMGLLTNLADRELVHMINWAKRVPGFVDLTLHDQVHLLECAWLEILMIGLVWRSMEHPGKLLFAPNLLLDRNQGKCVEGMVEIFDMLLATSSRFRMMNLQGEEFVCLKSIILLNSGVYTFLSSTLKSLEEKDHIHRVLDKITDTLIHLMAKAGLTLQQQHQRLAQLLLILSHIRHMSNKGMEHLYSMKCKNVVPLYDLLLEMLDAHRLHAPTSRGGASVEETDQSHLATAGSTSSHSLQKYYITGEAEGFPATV
Sequence of Nuclear receptor subfamily 4 group A member 2 (Homo sapiens) (P43354 whole entry, looked up, the tested form may be a part): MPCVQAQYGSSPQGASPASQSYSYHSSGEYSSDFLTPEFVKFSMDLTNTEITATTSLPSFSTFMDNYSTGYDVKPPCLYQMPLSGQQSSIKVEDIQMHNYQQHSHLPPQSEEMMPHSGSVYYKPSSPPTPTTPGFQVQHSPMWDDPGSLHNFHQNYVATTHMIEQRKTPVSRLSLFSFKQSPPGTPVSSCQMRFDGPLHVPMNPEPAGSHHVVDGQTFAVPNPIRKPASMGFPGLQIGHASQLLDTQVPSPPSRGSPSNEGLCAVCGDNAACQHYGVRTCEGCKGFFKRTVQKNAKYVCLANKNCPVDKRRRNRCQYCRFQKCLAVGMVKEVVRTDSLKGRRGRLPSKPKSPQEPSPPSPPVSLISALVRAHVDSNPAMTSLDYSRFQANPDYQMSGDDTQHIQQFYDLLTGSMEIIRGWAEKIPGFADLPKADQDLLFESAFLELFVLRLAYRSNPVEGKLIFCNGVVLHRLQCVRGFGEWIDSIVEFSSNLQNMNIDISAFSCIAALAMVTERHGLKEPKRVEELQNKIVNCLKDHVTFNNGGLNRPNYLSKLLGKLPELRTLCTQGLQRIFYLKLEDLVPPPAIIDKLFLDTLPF
Sequence of Nuclear respiratory factor 1 (Homo sapiens) (Q16656 whole entry, looked up): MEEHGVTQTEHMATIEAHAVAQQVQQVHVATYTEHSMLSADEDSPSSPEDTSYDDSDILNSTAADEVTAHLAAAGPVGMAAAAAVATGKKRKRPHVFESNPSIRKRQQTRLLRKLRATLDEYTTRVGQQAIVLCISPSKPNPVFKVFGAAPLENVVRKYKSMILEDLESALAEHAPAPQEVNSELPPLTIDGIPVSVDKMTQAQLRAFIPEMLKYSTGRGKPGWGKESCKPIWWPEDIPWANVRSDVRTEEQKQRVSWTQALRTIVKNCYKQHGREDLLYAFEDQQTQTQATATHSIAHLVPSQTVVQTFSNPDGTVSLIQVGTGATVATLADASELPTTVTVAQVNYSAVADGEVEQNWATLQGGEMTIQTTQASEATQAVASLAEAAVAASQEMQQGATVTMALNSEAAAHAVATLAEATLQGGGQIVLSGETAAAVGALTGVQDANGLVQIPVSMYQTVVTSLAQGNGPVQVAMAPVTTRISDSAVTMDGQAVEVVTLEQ
Sequence of Glucocorticoid receptor (Homo sapiens) (P04150 whole entry, looked up, the tested form may be a part): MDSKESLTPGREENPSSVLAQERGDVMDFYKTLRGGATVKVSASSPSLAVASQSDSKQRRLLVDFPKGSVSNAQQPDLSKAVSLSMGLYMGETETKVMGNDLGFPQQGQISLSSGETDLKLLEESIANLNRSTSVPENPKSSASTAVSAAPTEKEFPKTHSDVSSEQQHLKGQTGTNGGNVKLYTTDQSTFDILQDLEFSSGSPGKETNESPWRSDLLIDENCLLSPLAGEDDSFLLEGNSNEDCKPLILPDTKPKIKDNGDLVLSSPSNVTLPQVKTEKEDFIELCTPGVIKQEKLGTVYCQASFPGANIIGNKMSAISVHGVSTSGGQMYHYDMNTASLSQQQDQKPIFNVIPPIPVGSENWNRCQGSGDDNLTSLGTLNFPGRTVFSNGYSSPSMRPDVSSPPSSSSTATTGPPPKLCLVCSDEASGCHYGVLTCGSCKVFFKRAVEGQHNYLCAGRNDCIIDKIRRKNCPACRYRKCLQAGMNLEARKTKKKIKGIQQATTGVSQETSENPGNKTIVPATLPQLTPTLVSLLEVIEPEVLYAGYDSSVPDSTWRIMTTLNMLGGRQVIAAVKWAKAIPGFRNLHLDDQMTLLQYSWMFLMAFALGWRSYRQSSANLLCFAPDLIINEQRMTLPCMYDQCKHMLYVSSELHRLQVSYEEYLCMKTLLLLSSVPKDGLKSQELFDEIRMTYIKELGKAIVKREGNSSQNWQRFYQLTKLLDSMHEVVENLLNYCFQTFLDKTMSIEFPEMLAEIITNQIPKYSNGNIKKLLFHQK
Sequence of Oxysterols receptor LXR-alpha (Homo sapiens) (Q13133 whole entry, looked up, the tested form may be a part): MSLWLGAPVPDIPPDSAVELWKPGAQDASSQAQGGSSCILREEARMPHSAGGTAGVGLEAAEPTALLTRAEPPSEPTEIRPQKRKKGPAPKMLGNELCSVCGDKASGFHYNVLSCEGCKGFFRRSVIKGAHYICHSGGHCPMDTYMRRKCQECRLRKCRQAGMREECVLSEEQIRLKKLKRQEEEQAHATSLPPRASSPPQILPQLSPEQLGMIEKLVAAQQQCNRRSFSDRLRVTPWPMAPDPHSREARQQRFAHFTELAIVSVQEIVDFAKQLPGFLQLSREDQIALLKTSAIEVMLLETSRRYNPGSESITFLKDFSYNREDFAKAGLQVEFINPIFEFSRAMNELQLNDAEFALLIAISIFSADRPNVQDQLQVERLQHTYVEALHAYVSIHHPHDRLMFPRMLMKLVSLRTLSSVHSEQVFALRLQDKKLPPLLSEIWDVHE

Consider `COc1cc2ncnc(Nc3cccc(Cl)c3)c2cc1OC`, for which the AC50 (as a rule, the concentration giving half of the maximal activity seen) in test [1] was 13.4 µM (active); in test [4] it was 8.13 µM (active). Besides, the call in test [2], in test [3], in [5], in test [6], in test [7] and in test [8] was inactive. In addition, the result in test [9], in test [10], in [11], in test [12], in test [13] and in test [14] was inactive.
For `CC(=O)/C=C/C1=C(C)CCCC1(C)C`, the compound was called inactive in test [1], in test [2], in [3], in [4], in test [8] and in test [11]. Also, the outcome in [15] and in test [14] was inactive.
Take `CC(=O)O[C@H](CC(=O)[O-])C[N+](C)(C)C`: the outcome in test [1], in [2], in test [16], in test [4], in [17] and in [18] was inactive. Moreover, the result in test [6], in test [8] and in [14] was inactive.
In the case of `COc1ccc(Nc2ccccc2)c(C)c1`, the compound was classed as inactive in test [1], in [2], in [16], in [4], in test [6] and in test [9]. The call in test [11], in test [12], in test [13] and in test [14] was inactive. In addition, the concentration at half-maximal activity (AC50) in [3] was 7.87 µM (active); in test [15], 143 µM (active).
Regarding `Cc1cccc(Nc2ccccc2C(=O)O)c1C`, the result in test [1], in [2], in test [4], in test [17], in [5] and in test [6] was inactive. Moreover, the compound was classed as inactive in test [9], in test [10], in test [11], in [12], in [15] and in test [14].
Turning to `CC(C)(N)CO`, the compound was called inactive in test [1], in test [2], in test [3], in [16], in [4] and in test [18]. The compound was called inactive in test [6], in test [7], in [8], in test [9], in test [11] and in [13]. The compound was called inactive in test [14].

These data come from PubChem BioAssay (EPA / NIEHS).
